From the supplement of paper PMC6555819

These sequences were tested on LXRb homodimer (NR concentration 270 nM) (assay: PBM binding z-score (relative to random genomic background probes); higher = stronger binding; sequences stand for … in GC…GCGATTGACAGCGTAGAATGAAGG).
Outline: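 Ligand-free nuclear receptor dimers were bound for 1 h to custom Agilent 4×180K protein-binding microarrays. Detection used antibodies against each partner (one per run). Binding z-scores rest on regression-normalized fluorescence, with random background probes as the reference.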

| Sequence | PBM binding z-score |
| --- | --- |
| ATCTCAAGGTAAAGTTCAGTGAAAGATCGATAGA | 0.854 |
| GCTAGTTGGTTAGTAAAAGGTCACACACCGGTCG | 1.08 |
| CCTAGTTGGTCAGGAGGTCACTCACCGGATATGA | 0.66 |
| ACGAGCAGGCCAAGGGTCACTCAAGATTAGTCCG | -0.627 |
| TGAATGAGGTTATAAGTTCAGGGAACGTTGCAAA | -0.136 |
| ATTTCTAGGTAAGACTCAGTTCAGTGAAGAACGC | 1.31 |
| TCTATTAGTTGAAGGGCAACCGCCGAGTCCGTTT | 0.231 |
| TCTAGCAGGCCGGAGGGTCACTCAAGAGGTACGG | -1.11 |
| TCTCGGAGGACACGAAAGGTTAGAGCTCGACATC | -0.852 |
| ATATGTAGGTTACATCCGGGTCAATCAGGCTATG | 0.748 |
| GATACAGGGTAAAGGCCAGAGTACGCGTATTGAT | -0.658 |
| CCGACTGGGGCATAAGGTTGCCATAAGCCAGCCC | -1.17 |
| CCTCGGAGGACAGAAGGTCAGAGCAGTCCGCTTT | -0.798 |
| ACTATTAGGTGAGACGAGGGCAACCGATAGGTTG | -0.293 |
| CGAACTAGGTCACGAAAGGTCAAAGTCGAATGAC | 2.38 |
| CCTTACAGGTCACTCCAGGTTATAGCATCGGAGT | 1.27 |
| AGAATGAGGTTACCAAAGATCAGGGGAACGCTTG | -0.39 |
| GCATTTAGGTAATACAAGGTGAAAGTCCGATTGT | -0.034 |
| TTACCAAGGTGAGCTGAGGTCATTGATCCAACTC | -0.78 |
| AGAATGAGGATATTAAGATCAGGGAATTGCGGTC | -0.355 |
| ACTGTTAGTTGACTTAGGGCAACCGATACGACGC | 1.15 |
| ATCTCTAGGTAACCATGTTCAGTGAATGCCGAAC | 0.529 |
